Results on 40 molecules are retold here after PubChem BioAssay (NCI).

This is part of a sample that, as a whole, favours compounds with a hit. Of some 83,000 tested, about 20% had one in any assay.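 Growth was measured after 48 h exposure to one concentration of compound in 96-well plates. Values under 10 count as active.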 Calls of active or inactive are those of the source.

The test has as its system HCC-2998 colon. Nature of the test: NCI-60 one-dose screen, 48 h (100 = growth as untreated, 0 = no growth, -100 = all killed). Conditions: 10 µM unless noted. As to the method:
Growth inhibition of the HCC-2998 human tumor cell line is measured as a screen for anti-cancer activity. Cells are grown in 96 well plates and exposed to the test compound for 48 hours. Compounds are tested at a single concentration, which is 10^-5 M for most compounds. The reported endpoint is percent growth (GI% or GIPRCNT), where numbers from 0 - 100% represent growth inhibition, and numbers from -100% - 0 represent cell death. For example, a value of 40 represents 60% growth inhibition. A value of 0 means no net growth occurred over the course of the experiment. A value of -40 indicates 40% of cells at the beginning of the experiment died by the end of the experiment. A value of -100 means all cells are dead at the end of the experiment.
NCI-60 Human Tumor Cell Lines Screen was performed using the standard one-dose NCI protocol, which is described in more detail at https://dtp.cancer.gov/discovery_development/nci-60/default.htm.
Compounds with GIPRCNT values below 10 were considered active. Activity score was based on GIPRCNT using the following formula: […]
Score is 0 for GIPRCNT values of 100 or above, 50 for GIPRCNT values of 0, and 100 for GIPRCNT values of -100.
Turning to `COc1ccc(C2CC(=O)Nc3c2c(C)nn3-c2nc3ccccc3[nH]2)cc1OC` (stereo not given), the growth is 96.5% (inactive).
As for `Clc1nc(-c2cccnc2)nc2sc3c(c12)CCCCCC3`, the growth was 107% (inactive).
As to `Cc1cc(Nc2nc(-c3ccncc3)nc3ccccc23)n[nH]1`, the growth is 72% (inactive).
Take `CCN(CC)P(=O)(N(CC)CC)N(CCCSC/C=C(\C)CC/C=C(\C)CCC=C(C)C)CCCN1CCN(C)CC1`: the growth is 104% (inactive).
Regarding `Cc1cc(C(=O)CSc2nc3ccccc3c(=O)[nH]2)c(C)n1C`, the growth was 72.9% (inactive).
Take `COc1cccc(/C=C/c2c(C(=O)O)cccc2[N+](=O)[O-])c1OC`: the growth is 104% (inactive).
In the case of `CCN1C(=O)/C(=c2\sc3n(c2=O)C2C(NN=3)N(CC)C(=S)N2CC)c2ccccc21` (stereo not given), the growth is 104% (inactive).
On to `COc1ccc(S(=O)(=O)N2CCN(c3cc4c(cc3F)c(=O)c(C(=O)O)cn4C3CC3)CC2)c(OC)c1`, for which the growth was 118% (inactive).
As to `CN=S(=O)(NC(=O)c1ccc(Cl)cc1Cl)c1ccc(Br)s1` (stereo not given), the growth was 111% (inactive).
Regarding `CCOC(=O)C(Cc1ccccc1)n1c(O)c(C=Nc2ccc(C(=O)OCCN(CC)CC)cc2)sc1=O` (stereo not given), the growth is 108% (inactive).
Turning to `O=C(Nc1cccc(C(F)(F)F)c1)Nc1ccc(OCc2nnc(-c3ccccc3)o2)c(F)c1`, the growth was 64.3% (inactive).
Consider `CC(Cc1nnc(SCC(=O)Nc2ccc(I)cc2)n1N)c1ccccc1` (stereo not given), for which the growth is 86.7% (inactive).
With `CC(C(=O)n1cc(-c2ccccc2)c(-c2ccccc2)c1)c1ccccc1` (stereo not given), the growth was 104% (inactive).
The result for `COc1ccc(OC)c(-c2ccc(-c3ccccc3N)c3[nH]c4ccccc4c23)c1` reads 102% (inactive).
`COc1cc(NC(=O)c2cc3ccccc3nc2Nc2ccc(F)cc2)cc(OC)c1OC`: the growth is 65.9% (inactive).
Consider `C=CC(=O)N[C@H](/C=C/C(=O)OCC)Cc1ccc(-c2cc(Cl)cc(Cl)c2)cc1`, for which the growth was 94.6% (inactive).
The result for `COc1ccc(/C=C/c2nc(N3CCOCC3)c3nc(Cl)c(Cl)cc3n2)cc1OC` reads 103% (inactive); that for `COc1cc(C2C3=C(COC3=O)Nc3c2ccc2c3CCCC2)cc2c1OCO2` (stereo not given), 5.11% (active).
Regarding `NC(=O)NC(=O)/C=C/C(=O)OCCCl`, the growth is 99.8% (inactive).
On to `COc1cc(Br)c(OC)cc1Br`, for which the growth is 99.6% (inactive).
With `CC(Br)C(Br)c1cc2c(cc1Br)OCO2` (stereo not given), the growth was 96% (inactive).
The result for `COc1cc(Cn2c(SCCC(=O)Nc3ccc(F)cc3)nc3ccccc3c2=O)cc(OC)c1OC` reads 95.7% (inactive); that for `CCN(CC)CCCC(C)N=c1cc(Nc2cc(=NC(C)CCCN(CC)CC)c3cc(OC)ccc3o2)oc2ccc(OC)cc12` (stereo not given), -88.9% (active).
`CN(C)C/C=C/C(=O)Nc1cc2c(Nc3ccc(F)c(Cl)c3F)ncnc2cc1OCCOC(F)F`: the growth is 41.1% (inactive).
As for `Cc1nc2sccn2c1-c1csc(Nc2ccccc2Cl)n1`, the growth was 63.8% (inactive).
Take `Oc1ccc(N=Cc2ccccc2)cc1`: the growth was 100% (inactive).
As to `COc1cc(OC)c(C(=O)/C=C/c2cccc(C(F)(F)F)c2)c(OC)c1`, the growth was 29.1% (inactive).
The result for `CCN1C(=O)N(CC)C2C1NN=c1s/c(=C\c3ccccn3)c(=O)n12` (stereo not given) reads 65.8% (inactive).
The figure for `CN(C)c1ccc(-c2ccc(-c3ccc(C(=N)N)cn3)o2)cc1` is -73.5% (active); for `Nc1c(C(=O)Nc2cccc(C(F)(F)F)c2)sc2nc3c(cc12)CCCCC3` it is 46.9% (inactive).
Consider `O=C(Nc1cc(C(F)(F)F)cc(C(F)(F)F)c1)Nc1ccc(OCc2nnc(-c3ccc(Cl)cc3)o2)c(F)c1`, for which the growth was 20.3% (inactive).
The figure for `Cc1ccc(S(=O)(=O)NCCCNc2nccc(-c3c(-c4ccccc4)nc4sccn34)n2)cc1` is 93.9% (inactive); for `COc1ccc(C2=CC(c3ccc(Oc4ccnc5cc(Cl)ccc45)c(OC)c3)c3c(nc(OC)[nH]c3=O)N2)cc1` (stereo not given) it is 84.3% (inactive); for `COc1ccc(C2NC3=C(CCCC3)C(C#N)(C#N)C2(C#N)C#N)cc1` (stereo not given) it is 102% (inactive).
With `O=S(=O)(NCCCNc1nccc(-c2c(-c3ccc(F)c(O)c3)nc3sccn23)n1)c1ccc(Cl)cc1`, the growth is 112% (inactive).
As to `Cc1nn(-c2ccc(Cl)cc2)c(=O)n1CCOc1ccccc1Cl`, the growth is 106% (inactive).
For the molecule `CC1(C)OC2COC3(C(=O)O)OC(C)(C)OC3C2O1` (stereo not given), the growth is 97.6% (inactive).
For the molecule `Cc1ccc(Cn2c(-c3nonc3N)nc3ccccc32)cc1`, the growth was 75.1% (inactive).
`O=C(CSc1nc(-c2ccc(Cl)cc2)cn1-c1ccc(Cl)cc1)c1ccc(Br)cc1`: the growth was 89.6% (inactive).
Regarding `CNC(C)=O`, the growth is 101% (inactive).
